# DT40 TDP1 no CPT: qHTS for Inhibitors of human tyrosyl-DNA phosphodiesterase 1 (TDP1): qHTS in cells in absence of CPT; DT40 Tdp1-/- hTDP1 cells, no CPT, ATP luminescence, 48 h; Potency, µM (doses to about 46.2 µM), inactives show at the top dose activity change, negative = growth inhibition, most hits filed as inhibitors; 15% of 420,000 active; AID 686978, 2013; further: potency means the concentration at half of the fitted maximal effect; nearly all actives have a fitted effect of over 55% in size
#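 No-CPT arm: Tdp1-/-;hTDP1 DT40 cells (400/well) plus compounds, incubated ≥48 hr at 37 °C. Readout CellTiter-Glo luminescence.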
# HT1080 IDH1KD tx: qHTS for induction of synthetic lethality in tumor cells producing 2HG: qHTS for the HT-1080-IDH1KD cell line. HT-1080 IDH1 knockdown viability, ATP luminescence, 48 h. Potency, µM (top dose mostly 46.1 µM), without a hit: at the top dose activity, negative = toxicity, usual class: cytotoxic. 2% of 360,000 active;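 further: potency means the concentration at half of the fitted maximal effect; 0% = DMSO wells and -100% = cell-free medium wells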
#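 % activity derives from luminescence (CellTiter-Glo), normalised to DMSO and no-cell wells. HT-1080-IDH1KD cells, 750/well, had 48 h compound exposure at 37 °C.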
# ELG1 repair inh: qHTS screen for small molecules that inhibit ELG1-dependent DNA repair in human embryonic kidney (HEK293T) cells expressing luciferase-tagged ELG1. HEK293T ELG1-luciferase reporter, luminescence, 16 h; DNA damage induced by 5-fluorouridine. Potency, µM (doses to about 46.1 µM), without a hit: at the top dose activity change, negative = inhibition, hits mostly inhibitors. 2.3% of 330,000 active. AID 504467, 2011; further: potency means the concentration at half of the fitted maximal effect; nearly all actives have a fitted effect of over 55% in size
#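 Step one: seed 2,000 cells per well. Step two: pin-transfer compound or DMSO alongside 5-fluorouridine. Step three: incubate 16 hr, 37 °C, 5% CO2. Step four: add ONE-Glo, wait 30 min, read luminescence.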
# DT40 TDP1 CPT: qHTS for Inhibitors of human tyrosyl-DNA phosphodiesterase 1 (TDP1): qHTS in cells in presence of CPT; 12% of 420,000 active; chicken DT40 Tdp1-/-;hTDP1 cells + 20 nM CPT, ATP luminescence, 48 h; AID 686979, 2013; Potency, µM (top dose mostly 46.2 µM), for inactives: at the top dose activity change, negative = growth inhibition, actives largely listed as inhibitors; further: potency means the concentration at half of the fitted maximal effect; nearly all actives have a fitted effect of over 55% in size
#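 Chicken DT40 Tdp1-/- cells stably complemented with human TDP1 were seeded at 400 cells/well in medium containing 20 nM camptothecin, exposed to pin-transferred compounds, and grown at 37 °C for at least 48 hr. Viability was read as ATP luminescence.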
# HT1080-NT tox: qHTS for induction of synthetic lethality in tumor cells producing 2HG: qHTS for the HT-1080-NT fibrosarcoma cell line. HT-1080-NT fibrosarcoma viability, CellTiter-Glo ATP luminescence, 48 h. Potency, µM (top dose mostly 46.1 µM), for the others: at the highest dose activity, negative = less viability, most hits filed as cytotoxic. 1.6% of 360,000 active;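 further: NT is the 2HG producing partner of a matched IDH1 knockdown line; potency means the concentration at half of the fitted maximal effect; 0% = DMSO-treated cells and -100% = media-only wells without cells; nearly all actives have a fitted effect of over 55% in size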
#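 Luminescent CellTiter-Glo readout after 48 hours of compound exposure at 37 degrees C defined viability of HT-1080-NT cells. Activity was normalized to DMSO wells and cell-free media wells; concentration-response curves were fitted and assigned curve classes.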
# IL-1B inflam inh: qHTS for Inhibitors of Inflammasome Signaling: IL-1-beta AlphaLISA Primary Screen; 4.7% of 360,000 active; activity change, % at 57.5 µM; THP-1 LPS/ATP IL-1B secretion, AlphaLISA, 16 h; hits give low values; AID 743279, 2014; in the data active means activity change below about -50%; inconclusive means mostly about -30% to -49%
#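 Secreted IL-1B measured by AlphaLISA bead assay after 16 h compound exposure of THP-1 cells; compounds (final up to 57.5 uM) added 1 h before LPS (250 ng/mL) and ATP (1.25 mM) stimulation; lower signal means less secretion.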
# * = called active by the depositor; i = inactive; ? = inconclusive; . = not tested or not shown; [ ] = another dose, or the depositor's remark. An excerpt weighted towards active compounds, which were near 19% of everything screened. Unless noted, the call rests on the fitted dose curve; in most records, active means well fitted curve in the direction sought with a large enough effect; inconclusive means small, poorly fitted or top-dose-only effect, or another doubt; inactive means no such curve, though single readings can be large; an effect the other way counts as inactive or inconclusive. Unless noted, on the % scale 0 is the no-effect control and ±100 the full control effect.
SMILES,DT40 TDP1 no CPT,HT1080 IDH1KD tx,ELG1 repair inh,DT40 TDP1 CPT,HT1080-NT tox,IL-1B inflam inh
CCOC(=O)c1cc(C)n(CC2CCC(C(=O)Nc3ccccc3OC)CC2)c1C (configuration not stated),?,.,.,18µM*,.,.
O=C(NCCC1CCCCN1S(=O)(=O)c1cccs1)C(=O)NCc1ccccc1 (configuration not stated),21µM*,-16%,?,15µM*,-22%,0
COc1ccc(/C=C2\SC(=O)N(CC(=O)NNC(=O)c3ccccc3O)C2=O)cc1OC,?,?,?,-5%,-30%,-18
O=C(Nc1ccccc1)c1ccc(-c2ccccc2Cl)o1,18µM*,-5%,?,21µM*,0%,-17
O=C(c1ccc(O)c(Br)c1)c1cc(Br)ccc1O,?,?,.,?,5.8µM*,25
CC(C)C(NC(=O)c1ccccc1NC(=O)c1ccccc1)C(=O)NNC(=O)c1ccncc1 (configuration not stated),20%,20%,0%,-1%,?,0
O=C(N/N=C/C(Br)=C/c1ccccc1)c1ccccc1[N+](=O)[O-],13µM*,-1%,7%,13µM*,-3%,-19
COc1ccc(-c2sc3cc4c(cc3c2C#CC2(O)CCCCC2)OCO4)cc1,21µM*,-25%,-1%,18µM*,-20%,-9
O=C(N/N=C/c1ccc(OC(F)F)cc1)c1ccc(CSc2nc3ccccc3[nH]2)cc1,?,-1%,-18%,?,-19%,0
COc1ccc(-c2cc(C(=O)NCc3ccc(F)cc3)c3c(-c4ccc(F)cc4)[nH]nc3n2)cc1OC,18µM*,.,.,16µM*,.,.
O=[N+]([O-])c1cccc(/C=N/Nc2nc(N3CCOCC3)nc(N3CCOCC3)n2)c1,?,-1%,?,-5%,1%,-1
C/C(=N/NC(=O)CNC(=O)COc1cccc(C)c1)c1ccc(Cl)cc1,7%,9%,12%,-20%,15%,7
CN(Cc1cc2ccccc2[nH]c1=O)C(=O)c1cccs1,-32%,-1%,28%,5%,15%,-2
O=C(OCc1nc(-c2ccccc2Cl)no1)c1ccco1,8%,0%,19%,-3%,6%,6
Cc1ccccc1Nc1nc(-c2ccccc2)c(C(=O)Nc2cccnc2)s1,?,-29%,23µM*,?,-19%,?
Cc1ncsc1C(=O)N1CCCC(C(=O)c2ccc3ccccc3c2)C1 (configuration not stated),21µM*,-5%,-29%,23µM*,-3%,i
CCOc1ccc(NC(=O)c2cn(CC(C)C)c(=O)c3c2c2ccccc2n3C)cc1,8.2µM*,-4%,?,?,8%,28
CN(C)C(=O)CSc1nnc(-c2cc(-c3cccs3)nc3ccccc23)o1,18µM*,-7%,12µM*,-46%,0%,-60*
CC(=O)c1cn(-c2ccc(Cl)cc2)c(=O)n(Cc2ccc(F)cc2)c1=O,9.2µM*,-20%,-1%,?,-13%,-5
Clc1ccc2nc(Nc3ccccc3Cl)nc(-c3ccccc3)c2c1,-19%,.,.,-23%,.,.
CCc1ccccc1NC(=O)CCc1c(C)nc(SC)nc1C,-17%,1%,-3%,6%,1%,24
COc1cc2ccccc2cc1C(=O)N(CCN(C)C)c1nc2c(C)cccc2s1,23µM*,?,-7%,16µM*,?,-61*
NC(=S)N=Nc1ccc(O)cc1,18µM*,0%,.,21µM*,-2%,0
Cc1nn(-c2ccccc2)c2c1C1(C(=O)N(C)c3ccccc31)C(C#N)=C(N)O2 (configuration not stated),?,2%,1%,16µM*,2%,11
COC(=O)[C@H](Cc1ccc(O)cc1)NC(=O)Cn1cnc(C(=O)Nc2ccc(C)c(C)c2)n1,-21%,5%,?,-17%,5%,24
SMILES,DT40 TDP1 no CPT,HT1080 IDH1KD tx,ELG1 repair inh,DT40 TDP1 CPT,HT1080-NT tox,IL-1B inflam inh
O=S(=O)(c1ccccc1)c1nc(-c2ccco2)oc1N1CCCCC1,?,-3%,-1%,1%,0%,15
COc1ccc2c(c1)O[C@H]1c3ccc(O)cc3OC[C@@H]21,-16%,-6%,.,-18%,0%,-5
O=C(CCCn1c(=O)c2ccccc2n(CC(=O)Nc2cccc(C(F)(F)F)c2)c1=O)NCc1ccc2c(c1)OCO2,-9%,.,.,-14%,.,.
Cc1ccc(Cn2c(N)nc3ccccc32)cc1,9.2µM*,-4%,-8%,18µM*,-20%,-25
COc1ccc(S(=O)(=O)NCC(=O)N(CC(=O)NCC2CCCO2)Cc2ccc(F)cc2)cc1 (configuration not stated),-11%,0%,21%,-14%,3%,-23
Cc1ccc(NC(=O)c2ncn(CCCN3CCN(c4ccccn4)CC3)n2)cc1C,26µM*,-6%,.,?,-1%,-6
Oc1ccc(N2CCN(c3nnnn3-c3ccccc3)CC2)cc1,21µM*,-19%,?,?,-11%,3
Clc1ccc(-n2cc(COCc3ccccc3)nn2)cc1,?,22%,?,-12%,22%,-17
COc1ccc(CCNC(=O)c2ccc3c(c2)NC(=O)C(CSCc2cc(C)ccc2C)N3)cc1OC (configuration not stated),.,.,17%,.,.,.
CCc1cccc(-n2nnc(S(=O)(=O)c3ccc(OC)cc3)c2C)c1,?,.,.,-19%,.,.
